ERb coact inh: ER-beta (human) coactivator binding inhibition; Q92731; TR-FRET ER-beta LBD / SRC1-Cy5 peptide binding; receptor agonist-loaded with 1 µM estradiol; inhibition, % at 25.6 µM; 1.3% of 86,000 active;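 active means compounds whose percent inhibition of the receptor-coactivator binding signal exceeds about 50% in the single-dose screen, limit read from the data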;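 further: 0% = receptor plus peptide wells without compound and 100% = peptide-only wells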
ERa coact pot: ER-alpha (human) coactivator binding potentiation. TR-FRET ERalpha-LBD/SRC-Cy5 coactivator binding, 2 h; 100 = basal binding, no effect. AID 639. coactivator binding (% of control), % at 25.6 µM. P03372. 1.3% of 86,000 active; in the data active means activity above about 200%;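 further: binding measured in presence of low estradiol as agonist stimulus; 0% = peptide alone without receptor and 100% = receptor with peptide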
ERa coact inh: ER-alpha (human) coactivator binding inhibition | P03372 | TR-FRET ER-alpha LBD / SRC-1 peptide, estradiol-bound | inhibition, % at 25.6 µM | 1.7% of 86,000 active | AID 629; in the data active means inhibition above about 50%;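 further: 0% = receptor plus peptide control and 100% = peptide only without receptor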
Calb biofilm kill: kills Candida albicans biofilms; AID 834; C. albicans biofilm + clotrimazole, Alamar Blue; 0.14% of 85,000 active; inhibition, % at 6 µM;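 active means inhibition above 20%; inactive means inhibition below 20%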;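 further: preformed 24 hr biofilms exposed to compound for 48 hr; 0% = biofilm without compound and 100% = blank killed by clotrimazole plus chlorhexidine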
HePTP inh: inhibitors of human HePTP phosphatase | P35236 | recombinant HePTP phosphatase activity, OD absorbance | 0.64% of 110,000 active | inhibition, % at 20 µM; in the data active means inhibition above about 50%;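 further: plate controls were vehicle for no effect and reference inhibitor for full effect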
Target sequence (P35236 whole entry, looked up): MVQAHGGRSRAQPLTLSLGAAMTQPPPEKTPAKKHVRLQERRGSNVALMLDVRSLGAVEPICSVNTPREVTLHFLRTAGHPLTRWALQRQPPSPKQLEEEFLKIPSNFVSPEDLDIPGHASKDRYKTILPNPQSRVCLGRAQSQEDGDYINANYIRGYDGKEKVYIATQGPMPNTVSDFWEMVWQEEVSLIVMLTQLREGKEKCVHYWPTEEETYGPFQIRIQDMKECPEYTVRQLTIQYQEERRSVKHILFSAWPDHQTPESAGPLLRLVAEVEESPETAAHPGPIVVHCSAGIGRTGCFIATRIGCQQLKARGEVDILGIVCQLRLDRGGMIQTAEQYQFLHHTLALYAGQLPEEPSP
Smad3 FoxH1 inh: inhibitors of human Smad3 transcription factor binding | TR-FRET Smad3/Dy647-FoxH1 peptide binding, europium anti-His | inhibition, % at 25 µM | 0.29% of 88,000 active;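 active means compounds that reduce the energy-transfer binding signal between the protein and its labelled peptide by more than half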;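 further: 0% = Smad3 plus labelled peptide maximal FRET and 100% = peptide-only background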
* hit, by the source's call; nt = no result given; [ ] = remark or other dose. This is a sample that favours compounds with a hit; in the whole collection about 2.9% have one here.

SMILES | ERb coact inh | ERa coact pot | ERa coact inh | Calb biofilm kill | HePTP inh | Smad3 FoxH1 inh
COc1cc(NC(=O)c2ccc(C)cc2)cc(OC)c1 | nt | nt | nt | nt | 2 | nt
CC12CCCCC1(O)[N+](=O)C1=C(CCCC1)N2[O-] (stereo not drawn) | 66* | 68 | 39 | -3 | 5 | 5
CCSc1nnc(NC(=O)c2ccc(Br)cc2)s1 | nt | nt | nt | nt | 4 | nt
Cc1cc(NC(=O)c2ccc(Br)o2)no1 | nt | nt | nt | nt | -9 | nt
CCOC(=O)C1=C(C)NC2=C(C(=O)CCC2)C1c1ccccc1[N+](=O)[O-] (stereo not drawn) | nt | nt | nt | nt | 5 | nt
COc1ccc(OC)c2sc(NC(=O)c3ccc(Br)s3)nc12 | 70*[fluorescence artefact?] | 126 | 82*[fluorescence artefact?] | 7 | -1 | -31
O=C1N=c2ccccc2=C1c1sc(=S)n(-c2ccc(C(=O)O)cc2)c1O | nt | nt | nt | nt | 100* | nt
CCn1c(C)nc2cc(-c3nnc(-c4c(-c5ccccc5)noc4C)o3)ccc21 | -3 | 373*[fluorescence artefact?] | -18 | 2 | -4 | 15
CC(CCc1ccccc1)NC(=O)C1(c2ccccc2)CCOCC1 (stereo not drawn) | nt | nt | nt | nt | -13 | nt
FC(F)(F)c1ccccc1CN1CCN(Cc2ccncc2)CC1 | nt | nt | nt | nt | -11 | nt
NC(N)=NS(=O)(=O)c1ccc(NC(=S)Nc2ccccc2)cc1 | nt | nt | nt | nt | -3 | nt
Cn1c(C(=O)NC2CCCCCC2)cc2c(=O)n(C)c3ccccc3c21 | 28 | 223*[fluorescence artefact?] | 23 | 0 | 7 | 0
Cc1ccc(C(c2sc3nc(C)nn3c2O)N2CCN(c3ccccc3F)CC2)cc1 (stereo not drawn) | 72*[fluorescence artefact?] | 107 | -2 | nt | 5 | 2
CC(C)c1ccc(N2C(=O)NC(=O)/C(=C/c3cc4c(cc3Br)OCO4)C2=O)cc1 | nt | nt | nt | nt | -22 | nt
O=[N+]([O-])c1cccc2c1NC(c1ccc(Cl)cc1)C1CC=CC21 (stereo not drawn) | nt | nt | nt | nt | 104* | nt
CC(=O)c1sc(N2C(=O)c3oc4ccccc4c(=O)c3C2c2ccc(C)o2)nc1C (stereo not drawn) | 16 | 82 | 64* | 2 | 2 | -1
CCOC(=O)C1CCN(CN2C(=O)C(=O)c3ccccc32)CC1 | nt | nt | nt | nt | 3 | nt
COc1cc(C2C(C#N)=C(N)Oc3cc(C)oc(=O)c32)cc2c1OCO2 (stereo not drawn) | 62* | 101 | 70* | 4 | -5 | 17
CCOc1ccc(N2C(=O)NC(=O)/C(=C\c3ccccc3OC)C2=O)cc1 | nt | nt | nt | nt | 8 | nt
O=C(CN1CCN(Cc2ccccc2)CC1)N1CCCc2c1c(=O)oc1ccc(O)cc21 | -10 | 82 | 16 | -2 | -5 | 5
CCOC(=O)C1=C(C)N=c2s/c(=C\c3ccccn3)c(=O)n2C1c1ccc(OC)cc1 (stereo not drawn) | nt | nt | nt | nt | 2 | nt
COc1ccc(CO/N=C(/N)c2nonc2N)cc1[N+](=O)[O-] | nt | nt | nt | nt | 4 | nt
CCOc1ccc(OC)cc1/C=N/NC(=O)c1ccc(C)cc1 | nt | nt | nt | nt | 7 | nt
Cc1ccc(OCC(=O)Nc2ccc(O)c(C(=O)O)c2)cc1C | 5 | 99 | 21 | 5 | 6 | 8
Cc1cc(OCC(=O)Nc2ccc3oc(-c4ccncc4)nc3c2)ccc1Cl | 36 | 204*[fluorescence artefact?] | 47 | 11 | 11 | -12
SMILES | ERb coact inh | ERa coact pot | ERa coact inh | Calb biofilm kill | HePTP inh | Smad3 FoxH1 inh
O=C(Nc1ccc2oc(-c3ccccc3F)nc2c1)c1cncc(Br)c1 | 28 | 164 | 54* | 8 | 7 | 3
C=CCc1cccc2cc(C(=O)NCc3cccnc3)c(=O)oc12 | 44 | 65 | 81*[fluorescence artefact?] | 2 | 1 | 8
Clc1ccc2nc(CSc3nc4ccccc4o3)cn2c1 | -10 | 102 | 0 | 2 | -5 | -2
COc1ccc(C=NNC(=O)Cn2nnc3ccccc32)c(OC)c1 | nt | nt | nt | nt | -8 | nt
O=C(CSc1n[nH]c(-c2ccco2)n1)Nc1sc2c(c1C(=O)Nc1ccccc1)CCCC2 | 35 | 78 | 51* | 4 | 3 | 14
CCCn1nc(C(=O)OCC(=O)c2ccc3c(c2)NC(=O)CO3)c2ccccc2c1=O | 24 | 167 | 73* | 6 | 5 | -76
Cc1cccc(C(=O)Nc2cc(C)on2)c1 | nt | nt | nt | nt | -3 | nt
COc1ccccc1C(=O)Oc1ccc(C(C)C)cc1 | -7 | 91 | -8 | 58* | nt | 9
c1ccc(-c2nn3c(-c4ccco4)nnc3s2)nc1 | 22 | 72 | -8 | 9 | 9 | 14
CCOc1ccc2nc(SCC(=O)c3ccc(C)cc3C)sc2c1 | nt | nt | nt | nt | 7 | nt
O=C(O)c1ccc2c(c1)C(=O)N(c1ccc(-c3nc4cc(N5C(=O)c6ccc(C(=O)O)cc6C5=O)ccc4[nH]3)cc1)C2=O | nt | nt | nt | nt | 101* | nt

Compound activity deposited in PubChem BioAssay by several laboratories.
